Laboratory results taken from PubChem BioAssay (NCATS).
Results filed as inconclusive are left out. Entries that show only a call come without a potency. Values without a mark were called inactive. The source made the active and inactive calls. Calls follow the shape of the dose curve; as a rule, active = well fitted cell-killing curve with a large enough effect; inconclusive = small, poorly fitted or top-dose-only effect, or effect the other way; inactive = flat fitted curve, though single readings scatter.

Key:
Assay in all cases: Primary qHTS to identify gynecologic anti-cancer compounds using libraries of approved drugs and bioactive compounds (AID 1345084); also: nearly all actives have a fitted effect of over 55% in size
C33A = details: Gynecologic cancer cell panel viability, ATPlite luminescence, 48 h; series mostly up to 57.5 µM
Outline: (§1)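 48 h compound exposure at 37 C, 5% CO2; five-point qHTS. ATPlite luminescence readout of cell ATP.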

CAOV3 = details: Gynecologic cancer cell panel viability, ATPlite luminescence, 48 h; series mostly up to 57.5 µM
Outline: as §1

CASKI = details: Gynecologic cancer cell panel viability, ATPlite luminescence, 48 h; series mostly up to 57.5 µM
Outline: as §1

Es-2 = details: Gynecologic cancer cell panel viability, ATPlite luminescence, 48 h; series mostly up to 57.5 µM
Outline: as §1

HeLa = details: Gynecologic cancer cell panel viability, ATPlite luminescence, 48 h; series mostly up to 57.5 µM
Outline: as §1

Hek293T = details: Gynecologic cancer cell panel viability, ATPlite luminescence, 48 h, control line for the selectivity index; series mostly up to 57.5 µM
Outline: as §1

JEG-3 = details: Gynecologic cancer cell panel viability, ATPlite luminescence, 48 h; series mostly up to 57.5 µM
Outline: as §1

OV90 = details: Gynecologic cancer cell panel viability, ATPlite luminescence, 48 h; series mostly up to 57.5 µM
Outline: as §1

PA-1 = details: Gynecologic cancer cell panel viability, ATPlite luminescence, 48 h; series mostly up to 57.5 µM
Outline: as §1

SKOV3 = details: Gynecologic cancer cell panel viability, ATPlite luminescence, 48 h; series mostly up to 57.5 µM
Outline: as §1

Tov-21-G = details: Gynecologic cancer cell panel viability, ATPlite luminescence, 48 h; series mostly up to 57.5 µM
Outline: as §1

Tov112D = details: Gynecologic cancer cell panel viability, ATPlite luminescence, 48 h; series mostly up to 57.5 µM
Outline: as §1
Potency is read from the fitted curve at half-maximal effect.

## C/C=C/c1cc(OC)c2c(c1)[C@@H](C)[C@@H](c1ccc(O)c(OC)c1)O2
C33A
  Potency: inactive
CAOV3
  Potency: inactive
CASKI
  Potency: inactive
Es-2
  Potency: inactive
HeLa
  Potency: inactive
Hek293T
  Potency: inactive
JEG-3
  Potency: inactive
OV90
  Potency: inactive
PA-1
  Potency: inactive
SKOV3
  Potency: inactive
Tov-21-G
  Potency: inactive
Tov112D
  Potency: inactive

## C[C@@H]1O[C@@H](O[C@H]2[C@H](O[C@H]3CC[C@@]4(C)C(CC[C@]5(C)C4C=C[C@]46OC[C@@]7(CCC(C)(C)C[C@H]74)[C@@H](O)C[C@]65C)[C@]3(C)CO)O[C@H](CO)[C@@H](O)[C@@H]2O[C@@H]2O[C@H](CO)[C@@H](O[C@@H]3O[C@@H](C)[C@H](O)[C@@H](O)[C@H]3O)[C@H](O)[C@H]2O)[C@H](O)[C@H](O)[C@H]1O (stereo partly drawn)
C33A
  activity change, negative = cytotoxicity: -24.9% [at 11.6 µM]
CAOV3
  activity change, negative = cytotoxicity: -6.89% [at 11.6 µM]
CASKI
  activity change, negative = cytotoxicity: -6.58% [at 11.6 µM]
Es-2
  activity change, negative = cytotoxicity: -4.56% [at 11.6 µM]
HeLa
  activity change, negative = cytotoxicity: -11.4% [at 11.6 µM]
Hek293T
  activity change, negative = cytotoxicity: -7.26% [at 11.6 µM]
JEG-3
  activity change, negative = cytotoxicity: -0.552% [at 11.6 µM]
OV90
  activity change, negative = cytotoxicity: -28.6% [at 11.6 µM]
PA-1
  activity change, negative = cytotoxicity: -23.2% [at 11.6 µM]
SKOV3
  activity change, negative = cytotoxicity: -29.1% [at 11.6 µM]
Tov-21-G
  activity change, negative = cytotoxicity: -25.6% [at 11.6 µM]
Tov112D
  activity change, negative = cytotoxicity: -4.43% [at 11.6 µM]

## C=C1C[C@]23C[C@H]1CC[C@H]2[C@@]1(C)CCC[C@@]2(C)C(=O)O[C@@H]([C@@H]3O)[C@@H]12
C33A
  Potency: inactive
CAOV3
  Potency: inactive
CASKI
  Potency: inactive
Es-2
  Potency: inactive
HeLa
  Potency: inactive
Hek293T
  Potency: inactive
JEG-3
  Potency: inactive
OV90
  Potency: inactive
PA-1
  Potency: inactive
SKOV3
  Potency: inactive
Tov-21-G
  Potency: inactive
Tov112D
  Potency: inactive

## CC(=O)O[C@H]1CC[C@@]2(C)C(CC[C@@H](C)[C@]23Cc2c(O)cc4c(c2O3)CN([C@@H](CCC(=O)O)C(=O)O)C4=O)C1(C)C (stereo partly drawn)
C33A
  Potency: inactive
CAOV3
  Potency: inactive
CASKI
  Potency: inactive
Es-2
  Potency: inactive
HeLa
  Potency: inactive
Hek293T
  Potency: inactive
JEG-3
  Potency: inactive
OV90
  Potency: inactive
PA-1
  Potency: inactive
SKOV3
  Potency: inactive
Tov-21-G
  Potency: inactive
Tov112D
  Potency: inactive

## COC(=O)C12C(=O)C(C)=C(O)C1(C)C(C)=CC1C3(CO)CCC(O)C(C)(C)C3CCC12C (stereo not drawn)
C33A
  Potency: inactive
CAOV3
  Potency: inactive
CASKI
  Potency: inactive
Es-2
  Potency: inactive
HeLa
  Potency: inactive
Hek293T
  Potency: inactive
JEG-3
  Potency: inactive
OV90
  Potency: inactive
PA-1
  Potency: inactive
SKOV3
  Potency: inactive
Tov-21-G
  Potency: inactive
Tov112D
  Potency: inactive

## CC[C@@H](O)C[C@@H]1C(C)=C[C@@H]2CCCC[C@@H]2[C@@]1(C)C(=O)O
C33A
  Potency: inactive
CAOV3
  Potency: inactive
CASKI
  Potency: inactive
Es-2
  Potency: inactive
HeLa
  Potency: inactive
Hek293T
  Potency: inactive
JEG-3
  Potency: inactive
OV90
  Potency: inactive
PA-1
  Potency: inactive
SKOV3
  Potency: inactive
Tov-21-G
  Potency: inactive
Tov112D
  Potency: inactive

## COc1c2cc(c(O)c1OC)-c1cc(ccc1O)CCC(O)CCCC2 (stereo not drawn)
C33A
  Potency: inactive
CAOV3
  Potency: inactive
CASKI
  Potency: inactive
Es-2
  Potency: inactive
HeLa
  Potency: inactive
Hek293T
  Potency: inactive
JEG-3
  Potency: inactive
OV90
  Potency: inactive
PA-1
  Potency: inactive
SKOV3
  Potency: inactive
Tov-21-G
  Potency: inactive
Tov112D
  Potency: inactive

## CC1C(OC(=O)c2ccccc2)C(O)C2C(C(=O)O)=COC(OC3OC(CO)C(O)C(O)C3O)C12 (stereo not drawn)
C33A
  Potency: inactive
CAOV3
  Potency: inactive
CASKI
  Potency: inactive
Es-2
  Potency: inactive
HeLa
  Potency: inactive
Hek293T
  Potency: inactive
JEG-3
  Potency: inactive
OV90
  Potency: inactive
PA-1
  Potency: inactive
SKOV3
  Potency: inactive
Tov-21-G
  Potency: inactive
Tov112D
  Potency: inactive

## CC1CC[C@]2(C(=O)O)CC[C@]3(C(=O)O)C(=CCC4[C@@]5(C)CC[C@H](OC6OC(C)C(O)C(OC7OC(CO)C(O)C(O)C7O)C6O)C(C)(C)C5CC[C@]43C)C2C1C (stereo partly drawn)
C33A
  Potency: inactive
CAOV3
  Potency: inactive
CASKI
  Potency: inactive
Es-2
  Potency: inactive
HeLa
  Potency: inactive
Hek293T
  Potency: inactive
JEG-3
  Potency: inactive
OV90
  Potency: inactive
PA-1
  Potency: inactive
SKOV3
  Potency: inactive
Tov-21-G
  Potency: inactive
Tov112D
  Potency: inactive

## COc1c2c(c(C)c3c1C(=O)OC3)O[C@@]1(C)CC(O)C(C(C)(C)O)[C@](C)(CCC(=O)O)[C@H]1C2 (stereo partly drawn)
C33A
  Potency: inactive
CAOV3
  Potency: inactive
CASKI
  Potency: inactive
Es-2
  Potency: inactive
HeLa
  Potency: inactive
Hek293T
  Potency: inactive
JEG-3
  Potency: inactive
OV90
  Potency: inactive
PA-1
  Potency: inactive
SKOV3
  Potency: inactive
Tov-21-G
  Potency: 6.31 µM (active)
Tov112D
  Potency: inactive

## CCCn1c(=O)c2[nH]c(-c3ccc(OCC(=O)O)cc3)nc2n(CCC)c1=O
C33A
  Potency: inactive
CAOV3
  Potency: inactive
CASKI
  Potency: inactive
Es-2
  Potency: inactive
HeLa
  Potency: inactive
Hek293T
  Potency: inactive
JEG-3
  Potency: inactive
OV90
  Potency: inactive
PA-1
  Potency: inactive
SKOV3
  Potency: inactive
Tov-21-G
  Potency: inactive
Tov112D
  Potency: inactive

## CC(/C=C/C1=CC2=CC(=O)C(C)(O)C(O)C2=CO1)=C\C(C)CCO (stereo not drawn)
C33A
  Potency: inactive
CAOV3
  Potency: inactive
CASKI
  Potency: inactive
Es-2
  Potency: inactive
HeLa
  Potency: inactive
Hek293T
  Potency: inactive
JEG-3
  Potency: inactive
OV90
  Potency: inactive
PA-1
  Potency: inactive
SKOV3
  Potency: inactive
Tov-21-G
  Potency: inactive
Tov112D
  Potency: inactive

## O=C(COc1cccc2c(=O)[nH]ccc12)c1ccccc1
C33A
  Potency: inactive
CAOV3
  Potency: inactive
CASKI
  Potency: inactive
Es-2
  Potency: inactive
HeLa
  Potency: inactive
Hek293T
  Potency: inactive
JEG-3
  Potency: inactive
OV90
  Potency: inactive
PA-1
  Potency: inactive
SKOV3
  Potency: inactive
Tov-21-G
  Potency: inactive
Tov112D
  Potency: inactive

## C[C@@H]1O[C@@H](O[C@H]2[C@H](O)[C@@H](O[C@@H]3O[C@H](CO)[C@@H](O)[C@H](O[C@@H]4O[C@H](CO)[C@@H](O)[C@H](O)[C@H]4O)[C@H]3O)[C@H](O[C@H]3CC[C@@]4(C)C(=CC[C@@H]5C4CC[C@@]4(C)C5C[C@@H]5OC6(CC[C@@](C)(CO[C@@H]7O[C@H](CO)[C@@H](O)[C@H](O)[C@H]7O)O6)[C@@H](C)[C@@H]54)C3)O[C@@H]2CO)[C@H](O)[C@H](O)[C@H]1O (stereo partly drawn)
C33A
  activity change, negative = cytotoxicity: 0.269% [at 6.55 µM]
CAOV3
  activity change, negative = cytotoxicity: -0.0617% [at 6.55 µM]
CASKI
  activity change, negative = cytotoxicity: -1.1% [at 6.55 µM]
Es-2
  activity change, negative = cytotoxicity: -0.893% [at 6.55 µM]
HeLa
  activity change, negative = cytotoxicity: -3.62% [at 6.55 µM]
Hek293T
  activity change, negative = cytotoxicity: 9.02% [at 6.55 µM]
JEG-3
  activity change, negative = cytotoxicity: -5.56% [at 6.55 µM]
OV90
  activity change, negative = cytotoxicity: 1.28% [at 6.55 µM]
PA-1
  activity change, negative = cytotoxicity: -4.89% [at 6.55 µM]
SKOV3
  activity change, negative = cytotoxicity: 5.85% [at 6.55 µM]
Tov-21-G
  activity change, negative = cytotoxicity: -2.15% [at 6.55 µM]
Tov112D
  activity change, negative = cytotoxicity: -2.67% [at 6.55 µM]
